Experimental data: PubChem BioAssay (NCI)
Several values for one entry are separate records, joined by “and”; a condition that tells them apart may be missing. Equal entries are not always repeated. This is part of a sample that, as a whole, favours compounds with a hit. Of some 83,000 tested, about 20% had one in any assay.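 How to read the values: 0–100, growth inhibition (40 = 60% inhibited); 0, no net growth; -100 to 0, cell death (-40 = 40% of starting cells died; -100 = all dead).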 Unmarked numbers belong to inactive results. Activity calls are given as the source filed them. How the source made its calls: active means growth percent below 10; inactive means the rest.

These compounds were tested on MDA-MB-468 breast (assay: NCI-60 one-dose screen, 48 h (100 = growth as untreated, 0 = no growth, -100 = all killed)). Settings: 10 µM unless noted.

Structure (SMILES)	growth
O=[N+]([O-])c1ccc(S(=O)Cc2ccccc2)c([N+](=O)[O-])c1 (centres undefined)	-56% (active) and -64.1% (active)
CC(C)(C)C(=O)/C=C/c1ccc([N+](=O)[O-])cc1	45.5%
CC(C)n1cnc2c(Nc3cccc(Cl)c3)nc(N[C@H]3CCCC[C@@H]3N)nc21	20%
NC(=NCCCCCCN=C(N)/N=C(\N)Nc1ccc(Cl)cc1)/N=C(\N)Nc1ccc(Cl)cc1	-69% (active)
Cc1cc2c(cc1C)Nc1sc(NC(=O)CN3CCN(C)CC3)nc1C(=O)N2	105%
Cc1ccc(Cl)cc1Nc1nc(C(F)(F)F)ccc1C(=O)N/N=C/c1c(Cl)cccc1Cl	-13.1% (active)
Cc1ccc(S(=O)(=O)Oc2ccc3sc4cccc(NCCN(C)C)c4c(=O)c3c2)cc1	-91.7% (active)
COc1cc(/C=C2\CCCC3=C2NC(C)=NC3c2cc(OC)c(OC)c(OC)c2)cc(OC)c1OC (centres undefined)	-4.61% (active)
NC(=O)c1c(NC(=O)c2cccc(OC(F)(F)F)c2)sc2c1CCC(=O)C2	42%
C[C@]12C[C@H](O)[C@H]3[C@@H](CCC4=CC(=O)CC[C@@]43C)[C@@H]1CC[C@@H]2C(=O)CO	84.4%
O=C1CCCCN1c1ccc(C2=NCCCN2)cc1	82.2%
CN(C)c1ccc(/C=C\C(=O)c2ccccc2)cc1	84.8% and 88.3% and 83.9%
O=C1NC(=O)/C(=C\c2ccncc2)N1	102%
CCCCOc1nc2ccc(Cl)cc2cc1/C=C/C(=O)/C=C/c1ccc(OC)cc1	113%
O=C1CC(c2nc3ccccc3[nH]2)CN1C1CCCCC1 (centres undefined)	110%
COc1ccc2c(c1)c(-c1nc(-c3cn(C)c4ncccc34)cs1)cn2CCO	-16.8% (active)
Cc1cc(=O)n(C(=S)Nc2ccc(Cl)cc2)c2cc(O)ccc12	98.7%
C=C(C)[C@@H]1CC[C@]2(COCCCNCCC#N)CC[C@]3(C)[C@H](CC[C@@H]4[C@@]5(C)CC[C@H](OCCCNCCC#N)C(C)(C)[C@@H]5CC[C@]43C)[C@@H]12	8.32% (active)
Nc1nc(-c2cccc([N+](=O)[O-])c2)c(N=Nc2ccccc2)s1	11.5%
COc1ccc(-c2nc3ncccn3c2-c2nnc(-c3ccsc3C)o2)cc1	86.1%

Structure (SMILES)	growth
Nc1nc(N)c2[nH]cnc2n1	69.9%
O=C1C(Cl)=C(N=Nc2c(Cl)c(O)c3ccccc3c2O)C(=O)c2ccccc21	66.3%
Cc1ccc(-c2nc3nc(-c4ccccc4)nc(N4CCCN(S(C)(=O)=O)CC4)c3o2)cc1	121%
CCCCO[C@@H]1C=C2[C@H]3CC(C)(C)C(=O)C[C@]3(C(=O)O[C@@H]3O[C@H](CO[C@@H]4O[C@H](CO)[C@@H](OC5OC(C)C(O)C(O)C5O)[C@H](O)[C@H]4O)[C@@H](O)[C@H](O)[C@H]3O)CC[C@@]2(C)[C@]2(C)CC[C@H]3C(C)(C)C(=O)CC[C@]3(C)[C@@H]12 (some centres undefined)	101%
O=C(c1cccc(Br)c1)N1CCN(c2ccnc3cc(Cl)ccc23)CC1	66%
CCc1ccc(/C(C#N)=C/C=C/c2ccccc2)cc1	-13.9% (active)
CCN1C(=O)N(CC)C2Nn3c(s/c(=C\c4ccccc4Br)c3=O)=NC21 (centres undefined)	12.3%
CC(C)N1CCN(c2ccncc2S(=O)(=O)N2CCN(C)CC2)CC1	94.3%
Nc1nc(Cl)c2[nH]cnc2n1	94.7%
Cc1c(C(=O)NCCN2CCOCC2)cn2ncnc(Oc3ccc(NC(=O)Nc4ccc(Cl)c(C(F)(F)F)c4)cc3)c12	-10.4% (active)
O=[N+]([O-])c1ccccc1N=Nc1ccc(O)cc1O	118%
COc1ccc(C(=O)O)cc1.[Ag]	93.9%
Oc1cccc2ccc(-c3nnc(SCc4ccc(O)c5ncccc45)o3)nc12	0.74% (active)
COc1ccc(-c2[nH]c3ccc(OC)cc3c2C=C(C#N)C#N)cc1	-13.7% (active)
[2H]c1nc(Nc2ncc(F)c(-c3cc(F)c4nc(C)n(C(C)C)c4c3)n2)c([2H])c([2H])c1CN1CCN(CC)CC1	90.1%
CCN(CCNc1ccc(C)c2sc3ccccc3c(=O)c12)CC(C)(C)O	26%
CC(=O)c1c(C)nc2ccccc2c1/C=C/c1ccc(F)cc1	46.1%
COCCOc1cc2ncnc(N3CCN(c4cc(S(C)(=O)=O)c(C)cc4Cl)CC3)c2cc1OCCOC	90.2%
C/C(=N/NC(N)=O)c1ccco1	110%
